The text below walks through data of PubChem BioAssay.

The structures appear in SMILES notation. Active and inactive are the calls of the source. Unless noted, how the calls were made is not given here.

The test system of test [1] is Wnt5a (protein binding on small-molecule microarray). The experiment in a line: Wnt5a binders on small-molecule microarray, primary screen, biophysical, 635/667 nm fluorescence (AID 1142).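 Further: fluorescence read at 667 nm with signal to noise per printed feature.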 The note with it: 635 nm fluorescence, higher = more signal.
A short description of test [2]: cell viability in Huh7 cells, primary screen, cytotoxicity control for HCV replication inhibitor project, CellTiter-Glo luminescence, basal, 48 h (AID 1143).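 Further: Huh7 hepatoma cells carrying a hepatitis C replication reporter with no stimulus; test concentration not given here.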 Conditions: Huh7 HCV replicon, higher = more signal, called active from +8 up or from −8 down. Background: Cellular ATP, detected with luciferase, serves as a proxy for viable cell number.
Test [3] can be described thus: P. aeruginosa biofilm formation inhibitors, primary screen, PAO1 strain, BacTiter-Glo luminescence, LB-PBS (AID 1144). Conditions: 12 h, higher = more signal.
Test [4] is described as follows: CREB reporter modulators without forskolin, primary screen, cell-based, PC12, CRE-LacZ reporter, unstimulated (AID 1145). Conditions: no forskolin, luminescence, 4.5 h, higher = more signal, called active from +8 up or from −8 down.
Test [5] in a line: CREB reporter modulators under forskolin, primary screen, cell-based, PC12, CRE-LacZ reporter, forskolin-stimulated (AID 1146).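 Further: PC12 cells with 6xCRE LacZ reporter stimulated by forskolin 10 µM; beta-galactosidase reporter signal reflecting CREB driven transcription.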 Conditions: luminescence, 4.5 h, higher = more signal, called active from +8 up or from −8 down.
The target of test [6] is Streptavidin (Streptomyces avidinii) (UniProt P22629). The experiment in a line: streptavidin binders on small-molecule microarray, primary screen, artefact control for SMM compound annotation, biophysical, 635/667 nm fluorescence (AID 1147).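 Further: signal reflects streptavidin binding to arrayed compounds as a control protein.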 The note with it: streptavidin binding, higher = more signal.
Test [7] is described as follows: small-molecule binders of probe aInhba, primary screen, biochemical, small-molecule microarray, 635/667 nm fluorescence (AID 1148).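 Further: score merges 667nm spot fluorescence with signal-to-noise for antibody binding to printed compounds.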 Conditions: higher = more signal.
The target of test [8] is Torsin-1A (Homo sapiens) (UniProt O14656). Kind of test: torsin A binders from cell lysate, primary screen, small-molecule microarray, wild-type, 635/667 nm (AID 1149). Conditions: COS7 hTOR1A-WT lysate, 635 nm fluorescence, higher = more signal.
For test [9] the target is unchanged. Kind of test: small-molecule binders of mutant TOR1A in lysate, primary screen, cell lysate, small-molecule microarray, COS7 lysate, 635/667 nm fluorescence (AID 1150).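 Further: score pools 667 nm emission and signal to noise measuring lysate protein binding.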 The note with it: COS7 hTOR1A mutant lysate, 635 nm fluorescence, higher = more signal.
Test [10] relates to Sonic hedgehog protein (Shh). Kind of test: small-molecule binders of Shh protein, primary screen, biochemical, small-molecule microarray, 635/667 nm fluorescence (AID 1151).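 Further: Shh protein binding to compounds spotted on small-molecule microarray slides; score combines spot fluorescence intensity with signal-to-noise across triplicate slides.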 Conditions: small-molecule microarray binding, 635 nm fluorescence; higher = more signal.
The nature of test [11]: E. coli DRC41 culture turbidity changes, primary screen, E. coli filamentation inducer project, strain DRC41, OD650, 48 h (AID 1152).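 Further: E. coli MC1000 strain DRC41 lacking acrAB efflux pump and sulA.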 The note with it: E. coli DRC41 (acrAB sulA), higher = more signal, called active from +8 up or from −8 down.
The nature of test [12]: small-molecule binders of probe aLefty1, primary screen, biochemical, small-molecule microarray, 635/667 nm fluorescence (AID 1153).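 Further: score merges spot fluorescence with signal-to-noise ratio from the scanned slide images.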 The note with it: higher = more signal.
Test [13] is described as follows: PSAC antagonists in infected red cells, primary screen, cell-based, P. falciparum Indochina, OD700, 1 h (AID 1154). The note with it: P. falciparum Indochina infected RBC osmotic lysis, higher = more signal, called active from +8 up or from −8 down.
Test [14] is described as follows: PSAC antagonists in infected red cells, primary screen, cell-based, P. falciparum Indochina, OD700, 2 h (AID 1155).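 Further: lysis reports solute entry through the parasite surface anion channel PSAC; channel blockers reduce lysis of infected cells.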 The note with it: P. falciparum Indochina infected erythrocytes, osmotic lysis OD700; higher = more signal, called active from +8 up or from −8 down.
Test [15] is described as follows: osmotic lysis modulators in infected erythrocytes, primary screen, PSAC antagonist project, cell-based, P. falciparum Indochina, OD700, 3 h (AID 1156). The note with it: higher = more signal, called active from +8 up or from −8 down.
Test [16] is described as follows: PSAC antagonists in infected red cells, primary screen, cell-based, P. falciparum Indochina, OD700, 18 h (AID 1157). Conditions: P. falciparum Indochina infected erythrocytes, osmotic lysis OD700, 18 h; higher = more signal, called active from +8 up or from −8 down.
Test [17] is described as follows: modulators of S6 phosphorylation in cells, primary screen, cell-based, A549, cytoblot, luminescence, serum-stimulated (AID 1158).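 Further: serum-stimulated A549 lung adenocarcinoma cells; signal is phosphorylated S6 detected by cytoblot immunostaining with HRP secondary.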 The note with it: A549 phospho-S6 cytoblot, 5 h, higher = more signal.
Test [18] addresses NADPH oxidase 2 (Homo sapiens) (UniProt P04839). The experiment in a line: NOX2-dependent H2O2 signal modulators, primary screen, NOX inhibitor project, cell-based, HEK293-NOX2, PMA-stimulated, Amplex Red fluorescence (AID 1159). Further: test concentration not given here. Conditions: 45 min, higher = more signal, called active from +8 up or from −8 down.
Test [19] has as its target NADPH oxidase 4 (Homo sapiens) (UniProt Q9NPH5). The experiment in a line: NOX4-dependent H2O2 signal modulators, primary screen, NOX inhibitor project, cell-based, HEK293-NOX4, tetracycline-induced, Amplex Red fluorescence (AID 1160). Conditions: 45 min, higher = more signal, called active from +8 up or from −8 down.
The target of test [20] is NADPH oxidase 5 (Homo sapiens) (UniProt Q96PH1). Kind of test: NOX5-dependent H2O2 signal modulators, primary screen, NOX inhibitor project, cell-based, HEK293-NOX5, Amplex Red fluorescence (AID 1161). The note with it: HEK293-NOX5, ionomycin, 45 min, higher = more signal.
Chain of NADPH oxidase 5 (Homo sapiens) (Q96PH1 whole entry, looked up): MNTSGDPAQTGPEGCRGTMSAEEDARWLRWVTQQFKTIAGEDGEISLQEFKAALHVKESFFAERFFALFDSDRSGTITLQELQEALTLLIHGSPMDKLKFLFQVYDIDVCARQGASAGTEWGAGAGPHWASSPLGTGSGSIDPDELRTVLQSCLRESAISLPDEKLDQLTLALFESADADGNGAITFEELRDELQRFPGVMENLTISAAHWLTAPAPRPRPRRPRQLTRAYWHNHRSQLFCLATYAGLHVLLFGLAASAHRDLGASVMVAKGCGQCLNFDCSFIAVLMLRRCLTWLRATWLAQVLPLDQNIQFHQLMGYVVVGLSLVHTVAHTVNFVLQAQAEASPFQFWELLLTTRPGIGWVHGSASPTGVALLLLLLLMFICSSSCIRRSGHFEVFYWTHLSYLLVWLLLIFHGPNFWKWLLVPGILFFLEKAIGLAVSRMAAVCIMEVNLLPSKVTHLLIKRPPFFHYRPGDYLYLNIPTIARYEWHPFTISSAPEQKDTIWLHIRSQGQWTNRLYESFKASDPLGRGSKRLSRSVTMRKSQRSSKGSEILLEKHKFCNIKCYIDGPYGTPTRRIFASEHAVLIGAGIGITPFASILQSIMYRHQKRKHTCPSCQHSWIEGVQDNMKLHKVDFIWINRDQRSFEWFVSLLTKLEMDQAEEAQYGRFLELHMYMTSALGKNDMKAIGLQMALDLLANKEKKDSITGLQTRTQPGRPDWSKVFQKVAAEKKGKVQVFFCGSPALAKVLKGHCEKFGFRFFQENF

Chain of Streptavidin (Streptomyces avidinii) (P22629 whole entry, looked up): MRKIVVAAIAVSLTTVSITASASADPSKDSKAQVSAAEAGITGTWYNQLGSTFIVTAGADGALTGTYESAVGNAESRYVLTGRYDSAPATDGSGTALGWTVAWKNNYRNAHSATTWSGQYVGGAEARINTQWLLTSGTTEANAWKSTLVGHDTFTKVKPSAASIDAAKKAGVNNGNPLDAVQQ
Chain of NADPH oxidase 4 (Homo sapiens) (Q9NPH5 whole entry, looked up): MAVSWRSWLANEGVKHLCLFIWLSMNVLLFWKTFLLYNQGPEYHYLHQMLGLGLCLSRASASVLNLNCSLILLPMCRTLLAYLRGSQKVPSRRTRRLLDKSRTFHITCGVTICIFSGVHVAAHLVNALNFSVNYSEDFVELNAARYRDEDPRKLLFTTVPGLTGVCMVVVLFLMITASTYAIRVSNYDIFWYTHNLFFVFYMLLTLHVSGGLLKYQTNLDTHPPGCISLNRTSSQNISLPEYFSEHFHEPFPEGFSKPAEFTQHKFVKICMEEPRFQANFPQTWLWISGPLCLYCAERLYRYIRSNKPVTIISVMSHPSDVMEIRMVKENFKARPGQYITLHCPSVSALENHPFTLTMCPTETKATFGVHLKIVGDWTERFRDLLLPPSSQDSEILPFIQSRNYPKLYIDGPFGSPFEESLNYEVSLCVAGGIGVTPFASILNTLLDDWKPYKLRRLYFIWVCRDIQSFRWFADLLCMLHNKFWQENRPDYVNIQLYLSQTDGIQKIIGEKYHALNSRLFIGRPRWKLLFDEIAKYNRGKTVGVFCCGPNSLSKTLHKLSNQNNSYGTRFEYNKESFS
Chain of Torsin-1A (Homo sapiens) (O14656 whole entry, looked up): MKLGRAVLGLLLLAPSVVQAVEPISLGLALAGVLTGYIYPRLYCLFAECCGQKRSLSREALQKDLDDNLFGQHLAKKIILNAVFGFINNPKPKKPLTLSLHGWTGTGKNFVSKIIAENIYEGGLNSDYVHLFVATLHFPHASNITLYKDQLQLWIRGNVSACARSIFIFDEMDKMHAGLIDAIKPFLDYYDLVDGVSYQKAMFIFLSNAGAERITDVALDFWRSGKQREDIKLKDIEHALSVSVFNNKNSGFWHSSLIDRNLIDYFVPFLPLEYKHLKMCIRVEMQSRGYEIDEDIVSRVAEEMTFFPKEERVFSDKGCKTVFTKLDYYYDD
Chain of NADPH oxidase 2 (Homo sapiens) (P04839 whole entry, looked up): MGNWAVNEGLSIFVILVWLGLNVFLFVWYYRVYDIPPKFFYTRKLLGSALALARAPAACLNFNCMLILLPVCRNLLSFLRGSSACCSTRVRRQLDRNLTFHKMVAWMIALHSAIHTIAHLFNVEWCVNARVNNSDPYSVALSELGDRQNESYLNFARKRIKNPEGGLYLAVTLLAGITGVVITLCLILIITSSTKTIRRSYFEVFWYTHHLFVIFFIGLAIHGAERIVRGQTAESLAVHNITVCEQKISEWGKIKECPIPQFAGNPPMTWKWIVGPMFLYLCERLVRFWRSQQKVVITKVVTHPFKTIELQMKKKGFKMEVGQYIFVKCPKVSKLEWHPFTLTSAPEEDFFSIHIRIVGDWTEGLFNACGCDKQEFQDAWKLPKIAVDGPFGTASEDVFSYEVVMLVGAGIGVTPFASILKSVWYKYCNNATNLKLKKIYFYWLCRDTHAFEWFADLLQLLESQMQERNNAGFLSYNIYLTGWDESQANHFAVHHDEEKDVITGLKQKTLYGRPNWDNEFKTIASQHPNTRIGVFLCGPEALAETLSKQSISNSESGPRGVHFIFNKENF

Consider `C=CCC(OC(C)=O)[C@@H]1[C@@H](N(Cc2cc3ccccc3o2)C(=O)c2ccc(-c3ccccc3)cc2)c2cc(OCCCO)ccc2N1C(=O)c1ccc2ccccc2c1` (stereo not given in full), for which the composite z-score in test [1] was -0.0582; in test [6] it was 0.0798; in test [7], -0.143; with Torsin-1A (Homo sapiens) [8], 0.0664; with Torsin-1A (Homo sapiens) [9] it was -0.0892; in test [10], 1.12. Also, the composite z-score in test [12] worked out at 0.187. Also, the z-score was -0.282 (inactive) in test [2]; 0.2 (inactive) in [3]; 1.22 (inactive) in test [4]; 0.655 (inactive) in test [5]; -0.966 (inactive) in test [11]; 0.923 (inactive) in test [13]. For the same compound, the z-score is 0.354 (inactive) in test [14]; 0.216 (inactive) in test [15]; 0.161 (inactive) in [16]; -0.109 in test [17]; -1.08 (inactive) in [18]; -0.72 (inactive) in test [19]. Further, in test [20], the z-score stood at 0.869.

`CCOC(=O)C1=CC[C@@H](c2ccccc2C(F)(F)F)N(S(=O)(=O)c2ccc(C)cc2)[C@H]1c1ccc(C#N)cc1`: the composite z-score in test [1] turned out to be 0.125; in test [6] it was 1.11; in test [7] it was 0.367; with Torsin-1A (Homo sapiens) [8], 0.502; with Torsin-1A (Homo sapiens) [9], 0.512; in [10], 0.494. In [12], this compound showed a composite z-score of 0.165. In addition, the z-score in [2] is -1.96 (inactive); in test [3] it was -0.29 (inactive); in test [4], -0.676 (inactive); in test [5] it was 0.465 (inactive); in test [11], -0.53 (inactive); in test [13] it was 0.873 (inactive). Besides, the z-score in [14] is 1.65 (inactive); in test [15], 0.341 (inactive); in test [16] it was 0.876 (inactive); in test [17] it was -0.669; in test [18], 0.823 (inactive); in test [19] it was 0.699 (inactive). In addition, in test [20], the z-score was determined as 0.102.

With `O=C1NC(=O)C2C1C=CC(C(O)c1cccc3ccccc13)N2Nc1ccc(Cl)cc1Cl` (stereo not given), the composite z-score in test [1] was 0.288; in [6], 0.984; in [7], 0.153; in the test with Torsin-1A (Homo sapiens) [8], -0.616; with Torsin-1A (Homo sapiens) [9] it was 1.01; in test [10], -0.325. Besides, the composite z-score in test [12] came to 0.505. Besides, the z-score in test [2] is -1.96 (inactive); in test [3], -0.329 (inactive); in test [4], -0.14 (inactive); in test [5] it was -0.572 (inactive); in test [11], -1.85 (inactive); in [13] it was 1.98 (inactive). In addition, the z-score in test [14] was 0.994 (inactive); in test [15], -2.46 (inactive); in [16], 1.42 (inactive); in test [17], -1.11; in [18], -1.37 (inactive); in test [19] it was -6.34 (inactive). The z-score in [20] is -3.5.

On to `CC1=C([C@H](O)CCc2ccccc2)[C@H](CO)[C@@H]2C(=O)N(C)C(=O)[C@@H]2C1`, for which the composite z-score in test [1] is -0.124; in test [6], 0.591; in test [7], -0.218; with Torsin-1A (Homo sapiens) [8], 0.285; with Torsin-1A (Homo sapiens) [9] it was 0.0992; in test [10], 0.656. This compound gave a composite z-score in [12] of 0.184. Further, the z-score was -0.0547 (inactive) in test [2]; -0.518 (inactive) in test [3]; -0.321 (inactive) in test [4]; -0.33 (inactive) in test [5]; 1.13 (inactive) in [11]; 4.81 (inactive) in test [13]. For the same compound, the z-score in test [14] was 0.403 (inactive); in test [15] it was -0.0722 (inactive); in [16] it was -0.0393 (inactive); in [17] it was -0.167; in test [18], -1.36 (inactive); in [19], 0.412 (inactive). For the same compound, the z-score in [20] came to 0.0196.

Regarding `COCCOC(=O)N1C(=O)[C@@]2(c3ccccc31)[C@H](C(=O)N1CCN(c3ncccn3)CC1)[C@H]1C(=O)O[C@H](c3ccccc3)[C@H](c3ccccc3)N1[C@@H]2c1ccc(O)cc1`, the composite z-score in test [1] was 0.135; in test [6], 0.284; in [7] it was -0.41; in the test with Torsin-1A (Homo sapiens) [8], -0.396; in the test with Torsin-1A (Homo sapiens) [9], -0.35; in [10], 1.07. In addition, the composite z-score in test [12] was found to be 0.0661. The z-score in [2] is -2.65 (inactive); in test [3], 0.0365 (inactive); in test [4], 0.631 (inactive); in [5], -0.484 (inactive); in [11], 0.81 (inactive); in test [13], 1.78 (inactive). The z-score in test [14] was 0.672 (inactive); in test [15], 0.481 (inactive); in test [16], 0.261 (inactive); in [17], 0.0481; in test [18] it was 1.25 (inactive); in test [19], -0.0154 (inactive). Further, in [20], the z-score was determined as 2.19.
